RAD54 branch: inhibitors of human RAD54 branch migration, primary screen, biochemical, fluorescence, single point; DNA repair and recombination protein RAD54-like (Homo sapiens), Q92698; RAD54 Holliday junction branch migration, FAM/BHQ fluorescence; inhibition, % at 10.4 µM; 360,000 compounds, 0.14% hits;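 active means mean normalized replicate activity at least 40 and at least half of replicates scoring 40 or more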;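 further: 0% = median of neutral control wells and 100% = median of positive control wells; inhibitors cause a drop in the FAM fluorescence signal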
NRP1-CendR mod: modulators of CendR peptide binding to NRP-1, primary screen, biochemical, fluorescence polarization, uHTS; FAM-RPARPAR peptide binding to NRP-1; 360,000 compounds, 0.85% hits; inhibition, % at 25 µM; Neuropilin-1 (Homo sapiens), O14786; AID 602438, 2012;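 active means inhibition or corrected inhibition above about 18%, plus a signal ratio from 0.5 to 1.5, limit read from the data, passing the limit was not always enough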
RAD52 inh: RAD52 DNA annealing inhibitors, primary screen, biochemical, FRET, single point, set 2; recombinant RAD52 DNA annealing, FRET fluorescence; inhibition, % at 18.7 µM; DNA repair protein RAD52 homolog (Homo sapiens), P43351; 360,000 compounds, 0.46% hits;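 active means every replicate showing at least 50% inhibition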
Target sequence (P43351 whole entry, looked up): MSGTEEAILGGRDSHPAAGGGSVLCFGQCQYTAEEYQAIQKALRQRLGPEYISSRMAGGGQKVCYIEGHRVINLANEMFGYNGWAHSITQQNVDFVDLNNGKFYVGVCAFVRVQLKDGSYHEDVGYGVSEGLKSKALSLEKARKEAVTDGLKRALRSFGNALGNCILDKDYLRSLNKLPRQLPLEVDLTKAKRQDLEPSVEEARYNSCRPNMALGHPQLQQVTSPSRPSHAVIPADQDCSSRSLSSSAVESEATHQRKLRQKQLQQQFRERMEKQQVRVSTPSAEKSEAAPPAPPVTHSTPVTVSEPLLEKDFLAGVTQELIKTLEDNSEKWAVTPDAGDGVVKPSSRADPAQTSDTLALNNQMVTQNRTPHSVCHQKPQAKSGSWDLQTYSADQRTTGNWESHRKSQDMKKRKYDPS
miR-122 sensor: miR-122 Renilla sensor signal increase in Huh7, primary screen, miR-122 inhibitor project, cell-based, single point, plate reader; activation (reporter increase), % at 12.5 µM; 340,000 compounds, 0.3% hits; Huh7 miR-122 Renilla luciferase sensor, 48 h; neutral wells = 0, positive control = 100;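 active means mean replicate activation score at least 90 and every replicate individually at or above 90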;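 further: higher luciferase means less miR-122 activity so hits act as miR-122 inhibitors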
DNA FID counter: compounds displacing fluorescent DNA intercalator, primary screen, artefact control for HCV NS3 helicase inhibitor project, biochemical, FID fluorescence. DNA fluorescent intercalator displacement. inhibition, % at 7.9 µM. 290,000 compounds, 0.17% hits. AID 1845, 2009; in the data active means inhibition above about 37%;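 further: 0% = vehicle and 100% = reference compound; higher means more ethidium bromide displaced from hairpin DNA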
Glyco luc inh: increase of ERlucT glycosylation luciferase signal, primary screen, N-linked glycosylation inhibitor project, D54 ERlucT cells, luminescence, set 2; D54 ERlucT glycosylation luciferase reporter, 24 h; percent of 100 nM tunicamycin response; reporter increase, % at 12.5 µM; 360,000 compounds, 0.23% hits;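 active means mean luciferase reporter signal, scaled so untreated is 0 and the glycosylation-blocking control 100, at or above a set limit in every replicate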;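 further: luciferase carries N-glycosylation sites so blocking glycosylation raises the light; 0% = median of neutral control wells and 100% = median of 100 nM tunicamycin wells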
* = called active by the depositor; . = no result shown; [ ] = remark or other dose. This is a sample that favours compounds with a hit; in the whole collection about 1.5% have one here.

SMILES	RAD54 branch	NRP1-CendR mod	RAD52 inh	miR-122 sensor	DNA FID counter	Glyco luc inh
C[C@H](CO)N1C[C@H](C)[C@@H](CN(C)Cc2ccc(-c3ccccc3)cc2)OCc2ccccc2-c2c(n(C)c3ccccc23)C1=O	.	.	80.1*	.	.	.
COc1ccc(CCC(=O)N2CCCC(Nc3ccc(OC)cc3)C2)cc1 (configuration not stated)	-20.6	-48.6	-18.6	0.2	-15.7	0.0
CC1=C(n2ccnc2)CCC1=O	8.1	2.4	.	0.5	.	86.4*
O=S1(=O)CCOC[C@H](Cc2ccccc2)N1Cc1ccc(Cl)cc1	-1.6	29.2*	.	0.1	.	-6.9
COc1ccc(CNC(=O)CCc2c[nH]c3ccccc23)cc1	-10.2	27.0*	-8.9	.	-7.2	-0.9
Cc1cc(Cl)c(S(=O)(=O)NCc2ccccc2)cc1OCC(N)=O	-2.4	5.1	.	173.6*	-2.8	1.3
C[C@@]12C(=O)N(c3ccc(C(F)(F)F)cc3)C(=O)N1[C@@H]1c3ccccc3OC[C@@H]1[C@H]2c1ccccc1	2.2	27.6*	.	-15.9	-19.6	-10.0
c1ccc(-c2nc(C3CCCCC3)c3sccc3n2)cc1	3.7	27.9*	-9.6	4.3	.	-2.4
Cc1ccc(S(=O)(=O)Nc2ccc(-n3cnnn3)cc2)cc1	-5.9	2.5	-1.7	.	0.1	0.8
COc1ccccc1N(C(=O)c1ccco1)C(C(=O)NC1CCCCC1)c1cc(OC)c(OC)c(OC)c1 (configuration not stated)	-1.4	26.5*	-7.2	.	-35.8	1.1
CC(=O)c1cn(CC(=O)NCC2CCCO2)c2ccccc12 (configuration not stated)	4.8	19.7*	.	-5.4	0.8	0.0
Cc1ccc(S(=O)(=O)N2C[C@@H](O)COC[C@@H]3O[C@@H](CC(=O)NCC4CCCCC4)CC[C@H]32)cc1	6.8	.	60.0*	-2.0[16.7 µM]	.	.
COc1ccc(CN(C)C[C@@H]2OCCCC[C@H](C)Oc3ccc(NC(=O)Nc4c(C)noc4C)cc3C(=O)N([C@@H](C)CO)C[C@H]2C)cc1	-2.4	.	12.9	-0.3[16.7 µM]	.	.
N#Cc1ccc(COC(=O)c2cnc(Cl)c(Cl)c2)cc1	-0.2	25.0*	-1.8	.	-10.6	-2.1
COc1ccc(S(=O)(=O)Nc2cccc3c2O[C@@H](CN(C)S(=O)(=O)c2cccs2)[C@H](C)CN([C@@H](C)CO)C3=O)cc1	1.6	.	-17.6	-4.5[16.7 µM]	.	.
CCCC[n+]1ccn(C2=C([O-])c3ccccc3C(=O)/C2=N\S(=O)(=O)c2ccc(Br)cc2)c1	.	3.6	-229.1	.	-2.5	-8.1
C[C@@H]1CN([C@@H](C)CO)C(=O)Cc2cc(NS(=O)(=O)c3cn(C)cn3)ccc2O[C@H]1CN(C)Cc1ccccc1	-1.9	.	7.5	1.2[16.7 µM]	.	.
COCCNC(=O)[C@@H]1CCCN1S(=O)(=O)c1cccc2cccnc12	-10.8	6.6	-6.8	-0.4	.	-0.4
COc1ccc2c3c([nH]c2c1)[C@@H](CO)N(C(=O)CN(C)C)CC31CN(Cc2ccccc2)C1	.	.	60.4*	.	.	.
CNC[C@@H]1OCCCC[C@H](C)Oc2ccc(NS(=O)(=O)c3ccc(C)cc3)cc2C(=O)N([C@H](C)CO)C[C@@H]1C	-1.1	.	-61.0	-2.6[16.7 µM]	.	.
C[C@@H]1CCCCO[C@H](CN(C)S(=O)(=O)c2ccc(F)cc2)[C@@H](C)CN([C@@H](C)CO)C(=O)c2cc(NS(C)(=O)=O)ccc2O1	-1.6	.	-23.9	-1.8[16.7 µM]	.	.
COCCNC(=O)[C@@H]1[C@@H](CO)[C@@H]2Cn3c(ccc(-c4cccc(F)c4)c3=O)[C@H]1N2C(=O)NC(C)C	-1.7	.	0.0	.	.	.
O=C1OC(N2C(=O)CC[C@H]2C(=O)NCC2CCCO2)c2ccccc21 (some centres not stated)	9.5	21.7*	3.1	-2.2	-5.6	-0.8
Cc1cc(S(=O)(=O)Nc2ccc3c(c2)n(C)c(=O)n3C)ccc1F	.	8.6	-17.1	.	1.9	13.6
C[C@@H]1CN([C@@H](C)CO)C(=O)c2cc(-c3cccc(F)c3)cnc2O[C@H]1CN(C)C(=O)c1ccccn1	5.4	.	6.0	-12.6[16.7 µM]	.	.
SMILES	RAD54 branch	NRP1-CendR mod	RAD52 inh	miR-122 sensor	DNA FID counter	Glyco luc inh
C[C@H](CO)N1C[C@H](C)[C@H](CN(C)Cc2ccc3c(c2)OCO3)Oc2c(NS(=O)(=O)c3ccc(F)cc3)cccc2C1=O	8.9	.	5.0	13.2[16.7 µM]	.	.
Cc1cc(S(=O)(=O)NCC2CC2)c(Cl)cc1Cl	-0.8	-1.9	-13.9	104.8*	-13.8	-1.2
O=C(C[C@@H]1CC[C@@H](NC(=O)c2ccc(F)cc2)[C@H](CO)O1)NCCc1ccncc1	-13.1	.	12.4	.	.	.
C[C@@H]1CN([C@@H](C)CO)C(=O)c2cc(NC(=O)c3ccncc3)ccc2O[C@@H]1CN(C)S(=O)(=O)c1cccs1	-1.6	.	-7.2	6.2[16.7 µM]	.	.
C/C=C/c1cnc2c(c1)C(=O)N([C@H](C)CO)C[C@@H](C)[C@@H](CN(C)C(=O)NCCC)O2	-4.7	.	5.5	3.8[16.7 µM]	.	.
C[C@@H]1CCCCO[C@@H](CN(C)Cc2ccncc2)[C@@H](C)CN([C@@H](C)CO)C(=O)c2cc(NS(=O)(=O)c3cn(C)cn3)ccc2O1	-1.9	.	-0.1	9.9[16.7 µM]	.	.
Cc1noc(C)c1S(=O)(=O)Nc1ccc2c(c1)C(=O)N([C@H](C)CO)C[C@@H](C)[C@H](CN(C)S(=O)(=O)c1ccccc1)OCCCC[C@@H](C)O2	-1.2	.	-27.7	-9.6[16.7 µM]	.	.
Cc1nc2c3ccccc3n(CCN3CCCCC3)c2s1	.	.	.	.	3.7	.
C[C@H]1CCC[C@]2(O[C@H](CCO)C[C@H](O)[C@H]2O)O1	-1.2	29.2*	7.9	1.6	.	0.1
COc1ccc(-c2ccc3c(c2)[C@@H]2[C@@H](CCN2C(=O)c2ccncc2)[C@@H](CO)N3C)cc1	8.5	.	14.7	-8.9[16.7 µM]	.	.
COc1cc2c(cc1OC)CN(c1nc(CN3CCCCC3)nc3sc4c(c13)CCCC4)CC2	.	-6.7	.	.	5.8	-5.0
Cc1ccc(-n2[nH]c(C)c(/C=N/Nc3ccc([N+](=O)[O-])cc3[N+](=O)[O-])c2=O)cc1C	.	41.1*	.	.	0.5	-5.4
CC(C)Sc1ccccc1C(=O)Nc1ccc2c(c1)n(C)c(=O)n2C	5.9	-1.9	-6.6	.	-25.8	34.5*
CC(C)NC(=O)N[C@@H]1CC[C@H](CCNC(=O)C2CC2)O[C@@H]1CO	5.8	.	3.4	.	.	.
C[C@H]1CN([C@@H](C)CO)C(=O)c2c(c3ccccc3n2C)-c2ccccc2CO[C@@H]1CN(C)C(=O)CCN(C)C	7.7	.	59.1*	.	.	.
COc1ccc2c3c(n(C)c2c1)[C@H](CO)N(C(=O)c1cnccn1)CC31CCN(C(=O)c2ccncc2)CC1	.	.	3.6	.	.	.
C[C@@H]1CN([C@@H](C)CO)C(=O)c2cc(NC(=O)Nc3ccc(F)cc3)ccc2O[C@H]1CN(C)C(=O)Nc1ccc2c(c1)OCO2	.	.	-1.8	-0.6[16.7 µM]	.	.
CCCN=C1N/C(=C\c2ccco2)C(=O)N1c1ccccc1	-7.1	43.3*	.	3.1	-14.2	2.7

Bioassay records (PubChem)
